Most compounds without a hit are left out; they make up all but 2% or so of the library.
PKM2 activator – activators of human pyruvate kinase M2. P14618. purified PKM2, Kinase-Glo ATP luminescence, activation; response scale: 0% is enzyme alone, no compound. Potency, µM (top dose mostly 57.5 µM), without a hit: top-dose activation, most hits filed as activators. hit rate 0.34% among 260,000; also: potency is read from the fitted curve at half-maximal effect; % is scaled to controls: 0 for no effect and ±100 for the full control effect; nearly all actives have a fitted effect of over 55% in size
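ATP formation by purified human PK-M2, quantified via coupled luciferase luminescence after 1 h at room temperature with 0.1 mM ADP and 0.5 mM PEP final.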
ClpP mod – qHTS Assay for Activators of ClpP | ATP-dependent Clp protease proteolytic subunit (Bacillus subtilis (strain 168)), P80244 | purified B. subtilis ClpP, FRET peptide cleavage, 20 min | Potency, µM (titrated, usually from 57.5 µM), for the others: top-dose activity change, negative = active | hit rate 1.9% among 340,000; active = well fitted falling curve with a large enough effect; inconclusive = small, poorly fitted or top-dose-only effect; inactive = no such curve, though single readings can be large or run the other way; also: potency is read from the fitted curve at half-maximal effect; the source files actives as falling curves though it sought activators and does not explain the sign; nearly all actives have a fitted effect of over 65% in size
Target sequence (P80244 whole entry, looked up): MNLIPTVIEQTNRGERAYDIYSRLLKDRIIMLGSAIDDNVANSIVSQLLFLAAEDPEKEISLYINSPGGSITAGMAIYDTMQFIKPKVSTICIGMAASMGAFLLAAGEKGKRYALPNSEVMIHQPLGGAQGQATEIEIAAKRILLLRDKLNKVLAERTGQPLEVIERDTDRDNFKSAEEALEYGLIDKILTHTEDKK
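Purified B. subtilis ClpP, 10 microg/mL final in Tris/HCl pH8 with KCl, BSA, glycerol and Tween-20, cleaved an Abz/nitrotyrosine-quenched decapeptide. Fluorescence (ex 320, em 430) was read at 0 and 20 min at room temperature. Delta was normalized to 5.8 microM ADEP and DMSO/no-enzyme controls.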
IL-2 act – activators of IL-2. activation, % (series mostly up to about 46 µM). hit rate 0.065% among 360,000. IL-2 activation reporter assay, cell-based qHTS; stimulated with anti-CD3/CD4/CD28 beads; in transgenic mouse T cells; in the data active = activation above about 50%; inconclusive = mostly about 30% to 49%; also: 0% is about no effect
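Screening format: compound pinned onto unstimulated transgenic mouse T cells, 60 min incubation, then anti-CD3/anti-CD4/anti-CD28 bead stimulation for 18 hours at 37 degrees C, followed by EGFP and DsRed detection.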
NPSR antag – neuropeptide S receptor (human) antagonism, cAMP. Q6W5P4. CHO-NPSR cells, cAMP TR-FRET, antagonist mode. Potency, µM (top dose mostly 38.3 µM), inactives show top-dose activity change, negative = inhibition, usual class: inhibitors. hit rate 1% among 220,000. AID 1461; also: potency is read from the fitted curve at half-maximal effect; % is scaled to controls: 0 for no effect and ±100 for the full control effect; nearly all actives have a fitted effect of over 50% in size
Target sequence (Q6W5P4 whole entry, looked up): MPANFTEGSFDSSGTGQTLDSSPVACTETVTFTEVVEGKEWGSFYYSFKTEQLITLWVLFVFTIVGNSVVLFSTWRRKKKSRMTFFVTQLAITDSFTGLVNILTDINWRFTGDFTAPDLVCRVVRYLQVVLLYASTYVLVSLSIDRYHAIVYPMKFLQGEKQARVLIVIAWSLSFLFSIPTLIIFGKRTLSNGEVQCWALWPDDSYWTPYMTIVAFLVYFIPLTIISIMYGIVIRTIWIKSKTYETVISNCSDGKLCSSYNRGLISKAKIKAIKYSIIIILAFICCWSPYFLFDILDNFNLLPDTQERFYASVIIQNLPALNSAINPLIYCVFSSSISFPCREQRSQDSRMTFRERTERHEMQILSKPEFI
An asterisk follows results filed as active; [ ] = remark or other dose. Unless noted, calls follow the shape of the dose curve; as a rule, active = well fitted curve in the direction sought with a large enough effect; inconclusive = small, poorly fitted or top-dose-only effect, or another doubt; inactive = no such curve, though single readings can be large; an effect the other way counts as inactive or inconclusive.

COC(=O)c1c(NC(=O)C2COc3ccccc3O2)sc2c1CCN(Cc1ccccc1)C2 (stereo unspecified) was read as PKM2 activator 1%, ClpP mod 20µM*, IL-2 act -2 and NPSR antag -10%.
For CC(=O)Oc1ccc(NC(=O)C2CCCCC2)c(C(=O)O)c1 the results were PKM2 activator -4%, ClpP mod 28µM*, IL-2 act 0 and NPSR antag -3%[46.1 µM].
For CC(C)C(=O)NC(c1ccccc1Cl)c1c(O)ccc2ccccc12 (stereo unspecified) the results were PKM2 activator 1%, ClpP mod 25µM*, IL-2 act 0 and NPSR antag -26%[46.1 µM].
For O=S(=O)(Nc1cccc2ccccc12)N1CCCC1 the results were PKM2 activator -5%, ClpP mod 28µM*, IL-2 act -3 and NPSR antag 5%[46.1 µM].
`O=C(C(Cc1ccccc1)N1C(=O)C2C3C=CC(C3)C2C1=O)N1CCCCCC1` (stereo unspecified) gave PKM2 activator 0%, ClpP mod 1%, IL-2 act -2 and NPSR antag -12%[46.1 µM].
`COc1ccc(Oc2nc(-c3ccccc3)ncc2S(=O)(=O)c2ccccc2)cc1` gave PKM2 activator 10%, ClpP mod -24%, IL-2 act 1 and NPSR antag inconclusive.
Cc1cc(=O)oc2cc(OCC(=O)NCc3ccncc3)ccc12 was read as PKM2 activator -7%, ClpP mod 22µM*, IL-2 act -1 and NPSR antag -8%[46.1 µM].
Screening Cc1ccc(C(=O)NCC(=O)OCC(=O)NC(C)C2CC3CCC2C3)cc1 (stereo unspecified) returned ClpP mod 32µM* and IL-2 act -6.
Screening O=C(NCc1ccc2c(c1)OCO2)c1ccc2c(c1)N(Cc1ccccc1F)C(=O)c1ccccc1S2 returned ClpP mod -1%.
CCC(=O)Nc1c(-c2ccc(C)cc2)c(=O)c2ccccc2n1C was read as IL-2 act 1.
`N#C/C(=C(/O)c1ccc([N+](=O)[O-])o1)c1nc2ccccc2[nH]1` gave PKM2 activator -3%, ClpP mod -1%, IL-2 act 6 and NPSR antag -56%.
`CCC(=O)N/C(=N/c1nc(C)cc(C)n1)Nc1ccc(OC)cc1` gave PKM2 activator 5%, ClpP mod 1%, IL-2 act -1 and NPSR antag -12%[46.1 µM].
`CC1CCCC(NC(=O)COC(=O)CCC(=O)c2ccc(F)cc2)C1C` (stereo unspecified) gave ClpP mod 2.5µM* and IL-2 act -2.
`COc1cccc(OC(C)c2ccnc3nc(/N=C/N(C)C)nn23)c1` (stereo unspecified) gave PKM2 activator 3%, ClpP mod 32µM*, IL-2 act -3 and NPSR antag -3%[46.1 µM].
For CCCn1c(=N)c(C(=O)NCc2cccnc2)cc2c(=O)n3ccccc3nc21 the results were ClpP mod 4%.
`COc1ccc(-c2cc(C(=O)N3CCN(c4ncccn4)CC3)c3ccccc3n2)cc1OC` gave ClpP mod -14% and IL-2 act -1.
For COc1cccc(-c2nc(SC)nc3sc(C(=O)NC(C)(C)C)c(N)c23)c1 the results were IL-2 act 0.
`O=C(CN1CCN(C(=O)c2cncn2-c2ccc(F)cc2)CC1)Nc1ccccc1C(F)(F)F` gave ClpP mod 0% and IL-2 act -1.
Screening CC1CCc2nc(NC(=O)CN3CCN(c4ccc(F)cc4)CC3)sc2C1 (stereo unspecified) returned PKM2 activator -5%, ClpP mod 0%, IL-2 act -1 and NPSR antag -13%[46.1 µM].
Screening O=C(CSc1nccn1Cc1ccc(F)cc1)Nc1ccc(F)cc1F returned PKM2 activator -7%, ClpP mod -3% and IL-2 act -3.
For Cc1cc(C)n(-c2ccc(C(=O)OCc3nnc(-c4ccccc4)o3)cc2)n1 the results were PKM2 activator 0%, ClpP mod 35µM*, IL-2 act 0 and NPSR antag 1%[46.1 µM].
Cc1ccc(CNC(=O)CCC(=O)Nc2nnc(C3CCCCC3)s2)cc1 was read as PKM2 activator -13%, ClpP mod 28µM*, IL-2 act 0 and NPSR antag 35%.
Screening CCC1(C)Cc2ccccc2C(Nc2c(C)n(C)n(-c3ccccc3)c2=O)=N1 (stereo unspecified) returned PKM2 activator -7%, ClpP mod 14µM*, IL-2 act 0 and NPSR antag -2%[46.1 µM].
`COc1cc(C(=O)Nc2nc(-c3cc(C)ccc3C)c(C)s2)ccc1OCC(=O)Nc1ccc(F)cc1` gave PKM2 activator -13%, ClpP mod 12%, IL-2 act 0 and NPSR antag inconclusive.
`COc1ccc(CNC(=O)c2cc3cccc4c3n2CC(C)S4)cc1OC` (stereo unspecified) gave ClpP mod 32µM*.
For CCN1CCN(S(=O)(=O)c2ccc(Oc3ccccc3OC)cc2)CC1 the results were PKM2 activator -22%, ClpP mod 20µM*, IL-2 act -4 and NPSR antag 2%.
CSCC[C@H](NS(=O)(=O)c1ccc(C)cc1)C(=O)N1CCC(C(=O)N[C@@H](C)C(=O)O)CC1 was read as PKM2 activator 1%, ClpP mod 1% and IL-2 act 2.
Cc1cc(C(C)(C)C)cc(S(=O)(=O)Nc2ccc(O)c(C(=O)O)c2)c1C was read as PKM2 activator -15%, ClpP mod -27%, IL-2 act -2 and NPSR antag -3%[46.1 µM].
`CC(C)(C)c1ccc(Cn2cnc(-c3ccc([N+](=O)[O-])cc3)c2)cc1` gave PKM2 activator 0%, ClpP mod 10µM*, IL-2 act -4 and NPSR antag inconclusive.
`Brc1c(CSc2nc3ccccc3o2)nc2ncccn12` gave PKM2 activator -1%, ClpP mod 25µM*, IL-2 act 0 and NPSR antag -1%[46.1 µM].
`CCCCCOC(=O)Nc1ccc(S(=O)(=O)Nn2cnnc2)cc1` gave PKM2 activator 4.5µM*, ClpP mod 0%, IL-2 act -4 and NPSR antag 0%[46.1 µM].
Cn1c(=O)c2c(ncn2CC(O)CNc2ccc(Cl)cc2)n(C)c1=O (stereo unspecified) was read as PKM2 activator 2%, ClpP mod 0%, IL-2 act -1 and NPSR antag -16%[46.1 µM].
Screening Cc1cccc(C)c1NC(=S)NCCc1ccc(O)c(O)c1 returned PKM2 activator 28µM*, ClpP mod -25%, IL-2 act -1 and NPSR antag -3%.
`NC(=O)NCc1ccccc1F` gave PKM2 activator -11%, IL-2 act 1 and NPSR antag -17%.
For N#Cc1nc(-c2ccc(COc3ccc(Cl)cc3)o2)oc1N1CCC(C(N)=O)CC1 the results were ClpP mod 32µM*.

Compound activity as filed in PubChem BioAssay.
